Screening results: PubChem, National Center for Advancing Translational Sciences (NCATS)
A selection: hits, their analogues and other compounds. The true share with any hit is near 11%.
HEK cytotox = Cytotoxic Profiling in HEK 293 Cell Line of Diverse Libraries Using Quantitative High-Throughput Screening. HEK 293 viability, ATP luminescence (CellTiter-Glo), 48-72 h. Potency, µM (doses to about 115 µM), for inactives: at the highest dose activity change, negative = cytotoxicity, actives largely listed as inhibitors. actives 6.6% (n = 94,000); also: % is scaled to controls: 0 for no effect and ±100 for the full control effect; nearly all actives have a fitted effect of over 60% in size
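HEK 293 cells seeded at 250 cells/well were exposed to compound for 48 or 72 hr at 37 degree Celsius. Viability taken as ATP content by CellTiter-Glo luminescence.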
hNpr1 antagonist = Natriuretic polypeptide receptor (hNpr1) antagonism - Primary qHTS | Atrial natriuretic peptide receptor 1 (Homo sapiens), P16066 | HEK293 hNpr1 GloSensor cGMP, ANP-stimulated luminescence | Potency, µM (series often up to 46.3 µM), for inactives: top-dose activity change, negative = inhibition, usual class: inhibitors | actives 1.6% (n = 76,000); calls by dose curve; also: % is scaled to controls: 0 for no effect and ±100 for the full control effect; nearly all actives have a fitted effect of over 60% in size
Target sequence (P16066 whole entry, looked up): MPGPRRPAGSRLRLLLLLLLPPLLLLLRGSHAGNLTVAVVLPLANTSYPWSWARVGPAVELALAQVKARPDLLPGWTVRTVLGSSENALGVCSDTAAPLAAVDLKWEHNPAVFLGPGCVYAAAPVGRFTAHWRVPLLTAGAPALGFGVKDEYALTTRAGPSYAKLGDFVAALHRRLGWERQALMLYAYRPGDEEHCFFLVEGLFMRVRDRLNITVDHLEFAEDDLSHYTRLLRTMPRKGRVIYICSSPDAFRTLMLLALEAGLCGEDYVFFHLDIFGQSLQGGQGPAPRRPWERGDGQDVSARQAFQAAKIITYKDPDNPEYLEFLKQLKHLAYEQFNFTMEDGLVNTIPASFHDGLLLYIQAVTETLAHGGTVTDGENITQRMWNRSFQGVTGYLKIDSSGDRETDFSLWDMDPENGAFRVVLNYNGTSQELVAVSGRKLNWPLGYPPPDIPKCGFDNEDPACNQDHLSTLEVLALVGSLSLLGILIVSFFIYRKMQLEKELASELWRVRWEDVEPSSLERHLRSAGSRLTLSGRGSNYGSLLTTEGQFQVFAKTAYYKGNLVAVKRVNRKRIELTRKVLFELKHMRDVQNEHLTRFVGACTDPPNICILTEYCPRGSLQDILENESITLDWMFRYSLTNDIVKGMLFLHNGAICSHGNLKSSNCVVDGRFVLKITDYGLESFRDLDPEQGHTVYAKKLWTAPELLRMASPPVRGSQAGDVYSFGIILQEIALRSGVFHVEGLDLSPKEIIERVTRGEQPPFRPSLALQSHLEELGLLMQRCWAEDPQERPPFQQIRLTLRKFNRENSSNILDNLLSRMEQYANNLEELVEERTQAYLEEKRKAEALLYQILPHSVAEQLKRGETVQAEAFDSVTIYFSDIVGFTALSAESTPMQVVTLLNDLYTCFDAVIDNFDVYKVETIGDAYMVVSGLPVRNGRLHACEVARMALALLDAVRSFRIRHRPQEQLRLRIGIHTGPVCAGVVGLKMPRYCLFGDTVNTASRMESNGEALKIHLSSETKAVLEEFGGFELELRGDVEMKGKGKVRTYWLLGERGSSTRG
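Compound pre-incubated 30 min at room temperature on GloSensor-loaded HEK293 cells stably carrying hNpr1 and the pGS-40F cGMP biosensor. Stimulation uses hNppA at 0.1 nM final; luminescence is taken at baseline and 20 min post-agonist.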
NIH3T3 tox = Cytotoxic Profiling in NIH 3T3 Cell Line of Diverse Libraries Using Quantitative High-Throughput Screening | Potency, µM (titrated, usually from 96.7 µM), for the others: top-dose activity change, negative = cytotoxicity, usual class: inhibitors | NIH 3T3 viability, CellTiter-Glo ATP luminescence, 48-72 h | actives 4.3% (n = 94,000); also: % is scaled to controls: 0 for no effect and ±100 for the full control effect; nearly all actives have a fitted effect of over 55% in size
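Cytotoxicity was measured by CellTiter-Glo ATP luminescence after 48 or 72 h compound exposure at 37 °C. Mouse NIH 3T3 fibroblasts were seeded at 400 cells/well and dosed by 23 nL pin transfer.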
FLuc inh-1 = Firefly luciferase inhibition profiling of diverse chemical library using quantitative high-throughput screening. AID 1347043, 2019. purified P. pyralis luciferase, luminescence, biochemical. Potency, µM (titrated, usually from 115 µM), actives largely listed as inhibitors. actives 2.5% (n = 76,000); also: % is scaled to controls: 0 for no effect and ±100 for the full control effect; nearly all actives have a fitted effect of over 65% in size
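Purified 10nM P. pyralis luciferase with 10uM D-luciferin and 10uM ATP in 50mM Tris acetate pH 7.5, 10mM Mg acetate, 0.01% Tween-20, 0.05% BSA. qHTS titration; luminescence read by CCD imager.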
FLuc SDR -ATP = Firefly luciferase (FLuc-C-HiBiT) SDR gain of signal screen - without ATP; shares compounds with FLuc inh-1; actives 7.8% (n = 1,300); Purified FLuc-C-HiBiT, Nano-Glo HiBiT luminescence, no ATP; Potency, µM (top dose mostly 32.7 µM), without a hit: at the highest dose activation (signal gain), usual class: activators; also: nearly all actives have a fitted effect of over 55% in size
FLuc SDR ATP = Firefly luciferase (FLuc-C-HiBiT) SDR gain of signal screen - plus ATP; shares compounds with FLuc inh-1; purified FLuc-C-HiBiT + ATP, HiBiT complementation luminescence; Potency, µM (top dose mostly 32.7 µM), without a hit: top-dose activation (gain of signal), most hits filed as activators; actives 8.7% (n = 1,300);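 also: signal reports ligand binding via conformational change of the enzyme rather than luciferase catalysis; % of control where 0% means no effect; nearly all actives have a fitted effect of over 55% in size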
FLuc inh-2 = Firefly luciferase (FLuc-C-HiBiT) enzymatic inhibition screen - Functional assay. shares compounds with FLuc inh-1. purified FLuc-C-HiBiT enzyme, luciferin luminescence. Potency, µM (series often up to 32.7 µM), without a hit: at the highest dose activity change, negative = inhibition, usual class: inhibitors. actives 42% (n = 1,300). AID 1963320, 2024; also: % is scaled to controls: 0 for no effect and ±100 for the full control effect; nearly all actives have a fitted effect of over 70% in size
* hit, by the source's call; i = inactive; ? = inconclusive; / = not tested or not shown; [ ] = another dose, or the depositor's remark. Unless noted, calls follow the shape of the dose curve; as a rule, active = well fitted curve in the direction sought with a large enough effect; inconclusive = small, poorly fitted or top-dose-only effect, or another doubt; inactive = no such curve, though single readings can be large; an effect the other way counts as inactive or inconclusive. Potency is read from the fitted curve at half-maximal effect.

SMILES	HEK cytotox	hNpr1 antagonist	NIH3T3 tox	FLuc inh-1	FLuc SDR -ATP	FLuc SDR ATP	FLuc inh-2
Cn1c(=O)c2ccnn2c2ccc(C(=O)NC3CCCC3)cc21	-26.7%	-4.2%	-20.2%	i	/	/	/
Cc1ccc(CN2CCc3nc(C(C)C)nc(-c4ccc(O)cc4)c3C2)cc1	?	1.2%	?	i	/	/	/
COc1ccc(-n2nc(C)c([C@@H]3C=C[C@@H](NC(=O)NCc4ccccc4)C3)c2C)cc1	?	8.91µM*	?	1.12µM*	?	19.5%[49.3 µM]	6.4µM*
C=CCC(=O)N(CC1CCN(CCc2ccccc2C)CC1)C1CCCC1	?	-1.9%	?	i	/	/	/
Cc1cc2c(-c3ccccc3C)nc(-c3c(C)noc3C)cc2[nH]1	?	-15.2%[70.6 µM]	?	i	/	/	/
COc1ccc(CNC(=O)COc2ccc(-c3nnc4n3CCCC4)cc2)cc1	4.9%	-4.4%	3.5%	i	/	/	/
CC(C)NC(=O)c1cc(-c2ccc(Cl)cc2Cl)nc2c1cnn2C	-29.6%	/	?	/	/	/	/
Cc1ccccc1CN1C[C@@H]2C(=O)N(Cc3ccc4c(c3)OCO4)C(=O)[C@@H]2C1	?	-1.4%	-27.1%	i	/	/	/
CN1c2cc(C(=O)Nc3ccc(C(N)=O)cc3)ccc2C(=O)N2CCCCCC21 (stereo not drawn)	?	0.0%	?	i	/	/	/
COCC1CN(Cc2ccc(C(F)(F)F)cc2)CC12CCNCC2 (stereo not drawn)	?	0.7%	?	i	/	/	/
CCCCC(=O)Nc1cccc(-c2nc3ccccc3s2)c1	/	/	/	/	16.1%	12.4%	?
CCCCOc1nc(N)c2[nH]c(=O)n(Cc3cccc(CC(=O)OC)c3)c2n1	/	/	/	/	11.0%	6.6%	2.0%
CC(=O)N1CCNc2cc(Nc3ccc(F)cc3)ncc2C1	?	?	?	2.24µM*	?	?	5.7µM*
CCc1cccc(NCc2ccccc2-c2nnc(-c3ccccc3Cl)o2)c1	/	/	/	/	12.1%	11.3%	-3.6%
COc1ccc(C(=O)N[C@@H]2c3ccccc3C3(CCNCC3)[C@H]2OC)cc1C	?	-4.2%	?	i	/	/	/
CN(C)c1cccc(C(=O)Nc2ccc3c(N4CCOCC4)ncnc3c2)c1	?	-14.2%	-66.1%	12.6µM*	26.7%	?	?
CC(C)c1ccc(C(=O)N2CCC(C3CCNC3)CC2)cc1 (stereo not drawn)	-26.4%	0.2%	-21.5%	i	/	/	/
Cc1ccccc1-c1noc(-c2ccc(NC(C)c3cnn(C)c3)nc2)n1 (stereo not drawn)	31.6µM*	7.94µM*	44.7µM*	0.316µM*	?	?	0.989µM*
COc1ccc(CC(=O)NC2CCN(Cc3cccc(-c4ccc(F)c(F)c4)c3)CC2)cc1	4.4%	/	-21.8%	/	/	/	/
CN(Cc1ccccc1)C(=O)c1cccc2c1CCN2C(=O)Nc1ccccc1	?	8.91µM*	?	0.794µM*	16.2%	0.394µM*	0.279µM*
CC(=O)N1CCNc2cc(Nc3cccc(N(C)C)c3)ncc2C1	?	-1.3%[70.6 µM]	?	2.82µM*	31.4%[49.3 µM]	?	16.1µM*
Cn1nc2n(c1=O)CCN(S(=O)(=O)Cc1ccccc1)CC2	4.6%	/	3.8%	/	/	/	/
COC(=O)CNC(=O)C1CCCN1Cc1ccc(-c2cncnc2)cc1 (stereo not drawn)	-13.2%	/	?	/	/	/	/
Cc1ccc(NC(=O)Cn2c(-c3ccccc3)nc(C)cc2=O)cc1	?	-18.2%	?	i	/	/	/
Cc1noc(C)c1CC(=O)N1C[C@@H](Oc2ccccc2)C[C@@H]1C(=O)N1CCOCC1	-2.7%	7.9%	-11.6%	i	/	/	/
SMILES	HEK cytotox	hNpr1 antagonist	NIH3T3 tox	FLuc inh-1	FLuc SDR -ATP	FLuc SDR ATP	FLuc inh-2
O=C1[C@@H]2C[C@@H](CN2C(=O)c2ccno2)Oc2ccccc2N1Cc1ccc(OC(F)(F)F)cc1	?	0.3%	?	i	/	/	/
Cn1ccnc1CN1C(=O)CO[C@H](c2ccc(NC(=O)Nc3ccccc3)cc2)[C@H]1CO	-3.9%	-0.3%	1.9%	10µM*	17.8%	13.4%	?
Cc1ccc(C(=O)NC2CC2)cc1-c1ccc2[nH]ncc2c1	/	/	/	/	17.3%	12.0%	-15.9%
CCOC(=O)C1CCN(C(=O)c2cc(-c3ccc(F)cc3)nc3c2cnn3C)CC1	?	/	-27.1%	/	/	/	/
COc1ccc(OC2CNC2)cc1	-3.6%[230 µM]	/	-25.7%[174 µM]	/	/	/	/
COC(=O)C1=C(C)N=C2SC=C(CC(=O)NC3CC3)N2C1c1cccc(F)c1 (stereo not drawn)	-19.6%	-0.8%	-20.8%	i	/	/	/
CCCC(=O)N1CCN(c2nc3ccc(F)cc3s2)CC1	/	/	/	/	24.7%	?	11.1µM*
Cc1ccc(OCCC2CCN(C(=O)CCc3ccccc3)C2)cc1 (stereo not drawn)	?	-1.2%	?	i	/	/	/
COc1cccc(-c2noc(Nc3ccc4c(c3)OCO4)n2)c1	?	?	?	2µM*	29.3%	?	6.24µM*
O=C(Nc1cc(Cl)cc(Cl)c1)c1ccn2nccc2c1	-37.4%[172 µM]	-23.8%[70.6 µM]	?	14.1µM*	24.1%[49.3 µM]	17.1%[49.3 µM]	?
COc1ccccc1OCc1nc2ccccc2n1Cc1ccccc1	/	/	/	/	15.4%	9.2%	?
CC(Oc1ccccc1)C(=O)N1CCC2(CC1)NC(=O)N(c1ccccc1Cl)N2 (stereo not drawn)	?	5.1%	?	i	/	/	/
COc1ccccc1CN1CCCC(c2nn(-c3ccc(Cl)cc3)c(=O)[nH]2)C1 (stereo not drawn)	?	21.2%	?	i	/	/	/
Oc1ccccc1CN1CCNc2cc(Nc3ccccc3)ncc2C1	28.2µM*	-24.8%[70.6 µM]	31.6µM*	5.62µM*	17.0%	12.2%	?
Cc1ccc(C(=O)Nc2ccc3oc(-c4ccccc4C)nc3c2)cc1	/	/	/	/	13.8%	8.5%	-0.8%
O=C(Nc1ccccc1)N1CC(Oc2ccc(-c3nc(-c4ccccc4)no3)cc2)C1	?	-22.0%	-3.1%	1.26µM*	16.9%	14.4%	?
CC(=O)Nc1ccc(CN2CCCC(c3nc4ccc(F)cc4c(=O)[nH]3)C2)cc1 (stereo not drawn)	?	3.3%	?	i	/	/	/
Cc1oc(C(O)c2ccccc2)nc1C(=O)Nc1ccc2c(c1)NC(=O)CO2 (stereo not drawn)	?	2.4%[70.6 µM]	-17.3%[138 µM]	?	/	/	/
